According to PubChem BioAssay (NCI):
About 79,000 compounds went through this panel and 15% of them were active in at least one assay; those are over-represented in the sample as a whole. Active and inactive are the calls of the source. Rule as the data show it: active = growth inhibition above about 70%; inactive = the rest.

Assays:
[1] = NCI Yeast Anticancer Drug Screen. Data for the rad52 strain (AID 147);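 also: 0% = growth of vehicle-treated control cultures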; conditions: S. cerevisiae rad52 mutant growth inhibition, hits give high values
In short: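 DNA repair-defective yeast; compound exposure; growth scored against vehicle controls.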

[2] = NCI Yeast Anticancer Drug Screen. Data for the wt1 strain (AID 149);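 also: 0% = growth of vehicle-treated wt1 cultures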; conditions: S. cerevisiae wt1 strain (SPY 50644) growth inhibition, hits give high values
In short: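 The wt1 strain was treated with compounds, and growth was compared with vehicle-treated cultures to give inhibition.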

[3] = NCI Yeast Anticancer Drug Screen. Data for the rad50EPP+ strain (AID 151);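 also: 0% = growth of vehicle-treated control cultures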; conditions: S. cerevisiae rad50 mutant strain, hits give high values
In short: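 rad50EPP+ yeast treated with test compounds. Readout: growth vs vehicle control.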

[4] = NCI Yeast Anticancer Drug Screen. Data for the mgt1 strain (AID 153); conditions: S. cerevisiae mgt1 mutant growth inhibition, hits give high values
In short: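 Growth inhibition relative to vehicle controls was scored for the mgt1 yeast strain after compound exposure.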

[5] = NCI Yeast Anticancer Drug Screen. Data for the rad50 strain (AID 155);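 also: 0% = growth of vehicle-only cultures of the same strain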; conditions: S. cerevisiae rad50 strain growth inhibition, hits give high values
In short: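 Cells are treated with compound, grown, and their growth is then scored against vehicle-only cultures of the same repair-deficient yeast strain.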

[6] = NCI Yeast Anticancer Drug Screen. Data for the mec2-1 strain (AID 157); conditions: S. cerevisiae mec2-1 strain, hits give high values
In short: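 Growth inhibition is read against vehicle-treated controls after compound exposure of the mec2-1 yeast strain, which is defective in DNA damage repair or cell cycle control.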

[7] = NCI Yeast Anticancer Drug Screen. Data for the rad14 strain (AID 159);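 also: 0% = growth of vehicle-treated control cultures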; conditions: S. cerevisiae rad14 strain growth inhibition, hits give high values
In short: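 Readout: yeast growth inhibition, referenced to vehicle-only cultures. Strain bears a defined alteration in DNA damage repair.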

[8] = NCI Yeast Anticancer Drug Screen. Data for the sgs1 mgt1 strain (AID 161);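 also: 0% = growth of cultures given vehicle only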; conditions: S. cerevisiae sgs1 mgt1 strain, hits give high values
In short: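 Yeast cells carrying a defined DNA-repair defect were exposed to test compounds. Growth inhibition was measured relative to vehicle-treated controls.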

[9] = NCI Yeast Anticancer Drug Screen. Data for the CLN2oe strain (AID 163);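 also: 0% = growth of vehicle-only control cultures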; conditions: S. cerevisiae CLN2oe strain, hits give high values
In short: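 Compound-treated yeast; growth vs vehicle ctrl = % inhibition. Genetically altered strain (cell-cycle control).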

[10] = NCI Yeast Anticancer Drug Screen. Data for the cln2 rad14 strain (AID 165);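 also: 0% = growth equal to vehicle treated cultures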; conditions: S. cerevisiae cln2 rad14 strain, hits give high values
In short: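 Growth inhibition, relative to vehicle-treated controls, is the read-out. The test organism is a yeast strain with defined genetic alterations, cln2 rad14.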

[11] = NCI Yeast Anticancer Drug Screen. Data for the bub3 strain (AID 167); conditions: S. cerevisiae bub3 mutant strain, hits give high values
In short: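 Part of a panel of yeast mutants defective in DNA damage repair or cell cycle regulation. Each strain is grown with compound, and inhibition is calculated relative to solvent-treated cultures.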

[12] = NCI Yeast Anticancer Drug Screen. Data for the wt2 strain (AID 169);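 also: 0% = growth of vehicle-treated yeast cultures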; conditions: S. cerevisiae wt2 strain growth inhibition, hits give high values
In short: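 Compound exposure of yeast; growth compared with vehicle controls; inhibition reported.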

[13] = NCI Yeast Anticancer Drug Screen. Data for the mlh1 strain (AID 171);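 also: 0% = growth of vehicle-treated control cultures of the same strain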; conditions: S. cerevisiae mlh1 strain growth inhibition, hits give high values
In short: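 Compounds are applied to a genetically altered yeast strain, and its growth is compared with that of vehicle-treated cultures to give percent inhibition.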

[14] = NCI Yeast Anticancer Drug Screen. Data for the sgs1 strain (AID 173);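 also: 0% = growth of vehicle-only control cultures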; conditions: S. cerevisiae sgs1 mutant, hits give high values
In short: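 Compounds applied to genetically altered yeast; growth compared with vehicle-treated cultures to give % inhibition.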

[15] = NCI Yeast Anticancer Drug Screen. Data for the mlh1 rad18 strain (AID 175); conditions: S. cerevisiae mlh1 rad18 strain growth inhibition, hits give high values
In short: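 Cells of a genetically altered yeast strain, deficient in DNA damage repair, were treated with compound. Their growth was then compared with that of vehicle-treated cultures to give inhibition.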

[16] = NCI Yeast Anticancer Drug Screen. Data for the rad18 strain (AID 177); conditions: S. cerevisiae rad18 mutant growth inhibition, hits give high values
In short: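 Compounds are applied to a repair-deficient yeast strain, and growth is compared with that of vehicle-treated cultures to give percent inhibition.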

[17] = at 5.0 µM (retest, dose inferred, filed as 0.5)
[18] = at 50.0 µM (retest, dose inferred, filed as 5.0)

Measured: growth inhibition

N#C/C(=C/N1C(=O)/C(=C/c2ccc([N+](=O)[O-])cc2)SC1=S)c1nc2ccccc2s1
inactive: [1]; at 1.2 µM 5% | [1]; at 3.7 µM 9% | [1]; at 11.0 µM 18% | [1]; at 33.0 µM 36% | [2]; at 1.2 µM 4% | [2]; at 3.7 µM 5% | [2]; at 11.0 µM 7% | [2]; at 33.0 µM 18% | [2]; at 100.0 µM 59% | [3]; at 1.2 µM 19% | [3]; at 3.7 µM 45% | [3]; at 11.0 µM 69% | [4]; at 1.2 µM 1% | [4]; at 3.7 µM 3% | [4]; at 11.0 µM 5% | [4]; at 33.0 µM 11% | [4]; at 100.0 µM 66% | [5]; at 1.2 µM -2% | [5]; at 3.7 µM -6% | [5]; [17] -4% | [5]; at 11.0 µM 0% | [5]; at 33.0 µM 40% | [5]; [18] 23% | [6]; at 1.2 µM 9% | [6]; at 3.7 µM 11% | [6]; [17] -1% | [6]; at 11.0 µM 18% | [6]; at 33.0 µM 34% | [6]; [18] 16% | [6]; at 100.0 µM 67% | [7]; at 1.2 µM 3% | [7]; at 3.7 µM 4% | [7]; at 11.0 µM 13% | [7]; at 33.0 µM 40% | [8]; [17] 7% | [8]; [18] 48% | [9]; at 1.2 µM 8% | [9]; at 3.7 µM -1% | [9]; at 11.0 µM 3% | [9]; at 33.0 µM 16% | [9]; at 100.0 µM 55% | [10]; [17] -16% | [10]; [18] 30% | [10]; at 50.0 µM 61.1% | [11]; at 1.2 µM -2% | [11]; at 3.7 µM 4% | [11]; [17] -18% | [11]; at 11.0 µM 9% | [11]; at 33.0 µM 26% | [11]; [18] 34% | [11]; at 100.0 µM 63% | [12]; at 1.2 µM 1% | [12]; at 3.7 µM 4% | [12]; at 11.0 µM 8% | [12]; at 33.0 µM 31% | [13]; at 1.2 µM 5% | [13]; at 3.7 µM 6% | [13]; at 11.0 µM 13% | [13]; at 33.0 µM 37% | [14]; at 1.2 µM 11% | [14]; at 3.7 µM 18% | [14]; at 11.0 µM 30% | [14]; at 33.0 µM 61% | [15]; [17] 13% | [15]; [18] 55% | [16]; at 1.2 µM 19% | [16]; at 3.7 µM 33% | [16]; at 11.0 µM 48% | [16]; at 33.0 µM 69%
active: [1]; at 100.0 µM 77% | [3]; at 33.0 µM 86% | [3]; at 100.0 µM 87% | [5]; at 50.0 µM 87.3% | [5]; at 100.0 µM 79% | [6]; at 50.0 µM 81.7% | [7]; at 100.0 µM 84% | [8]; at 50.0 µM 85.6% | [11]; at 50.0 µM 86% | [12]; at 100.0 µM 75% | [13]; at 100.0 µM 82% | [14]; at 100.0 µM 82% | [15]; at 50.0 µM 87.8% | [16]; at 100.0 µM 82%

S=C1SCN(CCc2ccccc2)CN1CCc1ccccc1
active: [3]; at 11.0 µM 85% | [3]; at 33.0 µM 92% | [3]; at 100.0 µM 81% | [6]; at 50.0 µM 71.8% | [8]; at 50.0 µM 76.2% | [11]; [18] 72% | [11]; at 50.0 µM 79.1% | [15]; [18] 80%
inactive: [1]; at 1.2 µM 12% | [1]; at 3.7 µM 21% | [1]; at 11.0 µM 46% | [1]; at 33.0 µM 63% | [1]; at 100.0 µM 46% | [2]; at 1.2 µM 16% | [2]; at 3.7 µM -1% | [2]; at 11.0 µM 46% | [2]; at 33.0 µM 45% | [2]; at 100.0 µM 10% | [3]; at 1.2 µM 26% | [3]; at 3.7 µM 51% | [4]; at 1.2 µM 1% | [4]; at 3.7 µM 0% | [4]; at 11.0 µM 35% | [4]; at 33.0 µM 42% | [4]; at 100.0 µM 26% | [5]; at 1.2 µM -12% | [5]; at 3.7 µM 5% | [5]; [17] 7% | [5]; at 11.0 µM 50% | [5]; at 33.0 µM 64% | [5]; [18] 38% | [5]; at 50.0 µM 55% | [5]; at 100.0 µM 52% | [6]; at 1.2 µM -3% | [6]; at 3.7 µM 1% | [6]; [17] 24% | [6]; at 11.0 µM 52% | [6]; at 33.0 µM 54% | [6]; [18] 55% | [6]; at 100.0 µM 38% | [7]; at 1.2 µM -20% | [7]; at 3.7 µM -4% | [7]; at 11.0 µM 2% | [7]; at 33.0 µM 34% | [7]; at 100.0 µM 16% | [8]; [17] 9% | [8]; [18] 48% | [9]; at 1.2 µM 3% | [9]; at 3.7 µM 10% | [9]; at 11.0 µM 25% | [9]; at 33.0 µM 45% | [9]; at 100.0 µM 17% | [10]; [17] 12% | [10]; [18] 12% | [10]; at 50.0 µM 22.1% | [11]; at 1.2 µM -2% | [11]; at 3.7 µM 3% | [11]; [17] -4% | [11]; at 11.0 µM 23% | [11]; at 33.0 µM 53% | [11]; at 100.0 µM 42% | [12]; at 1.2 µM 6% | [12]; at 3.7 µM 3% | [12]; at 11.0 µM 53% | [12]; at 33.0 µM 63% | [12]; at 100.0 µM 47% | [13]; at 1.2 µM -3% | [13]; at 3.7 µM -10% | [13]; at 11.0 µM 20% | [13]; at 33.0 µM 40% | [13]; at 100.0 µM 19% | [14]; at 1.2 µM -5% | [14]; at 3.7 µM 16% | [14]; at 11.0 µM 31% | [14]; at 33.0 µM 59% | [14]; at 100.0 µM 48% | [15]; [17] -9% | [15]; at 50.0 µM 58% | [16]; at 1.2 µM 15% | [16]; at 3.7 µM 25% | [16]; at 11.0 µM 47% | [16]; at 33.0 µM 65% | [16]; at 100.0 µM 39%
